Experimental findings from the antibiotic and cytotoxicity screens of Wong et al. (2023) are described below.

The structures appear in SMILES notation. The whole screen tested about 39,000 compounds, of which about 1,500 (3.8%) were called active. Only a selection was taken, and actives are over-represented in it overall.

For this experiment, the system named is HSkMC (human skeletal muscle cells). Description: cytotoxicity call (relative viability < 0.9). The following applies: 10 µM.
For the compound `C[C@H](CO)N1C[C@H](C)[C@H](CN(C)C(=O)Nc2ccc(F)cc2)Oc2ccc(NC(=O)C3CC3)cc2CC1=O`, the cytotoxicity call is “inactive”.

`C[C@H]1CN([C@@H](C)CO)C(=O)c2cc(NC(=O)Nc3ccc4c(c3)OCO4)ccc2O[C@@H]1CN(C)C(=O)Nc1cccc2ccccc12`: the cytotoxicity call was “inactive”.

`C[C@@H]1CN([C@H](C)CO)C(=O)c2cc(NC(=O)NC3CCCCC3)ccc2O[C@H]1CN(C)Cc1ccc(Oc2ccccc2)cc1`: the cytotoxicity call is “inactive”.

Regarding `C[C@@H]1CCCCO[C@@H](CN(C)Cc2ccc(Cl)c(Cl)c2)[C@@H](C)CN([C@H](C)CO)C(=O)c2cc(NC(=O)Cc3ccccc3)ccc2O1`, the cytotoxicity call was “active”.

As to `C[C@@H]1CN([C@@H](C)CO)C(=O)c2c(c3ccccc3n2C)-c2ccccc2CO[C@@H]1CN(C)Cc1ccc(C(=O)O)cc1`, the cytotoxicity call is “inactive”.

Take `COc1ccc(CN(C)C[C@H]2Oc3ccc(NC(=O)CCN4CCOCC4)cc3C(=O)N([C@H](C)CO)C[C@H]2C)cc1`: the cytotoxicity call was “inactive”.

As for `O=C(C[C@@H]1C=C[C@@H](NC(=O)c2ccc(F)cc2)[C@H](CO)O1)NCc1ccncn1`, the cytotoxicity call is “inactive”.

As for `C[C@@H]1CN([C@@H](C)CO)C(=O)c2cc(NC(=O)CCC(F)(F)F)ccc2O[C@@H](C)CCCCO[C@@H]1CN(C)S(=O)(=O)c1ccc(F)cc1`, the cytotoxicity call is “inactive”.

Consider `C[C@@H]1CN([C@H](C)CO)C(=O)Cc2cc(NC(=O)Nc3ccc4c(c3)OCO4)ccc2O[C@H]1CN(C)Cc1ccc(C(F)(F)F)cc1`, for which the cytotoxicity call is “active”.

With `C[C@@H]1CCCCO[C@@H](CN(C)C)[C@@H](C)CN([C@H](C)CO)C(=O)c2cc(NC(=O)Nc3ccc(C(F)(F)F)cc3)ccc2O1`, the cytotoxicity call is “inactive”.

For `COc1ccc(S(=O)(=O)Nc2ccc3c(c2)C(=O)N([C@H](C)CO)C[C@H](C)[C@H](CN(C)S(C)(=O)=O)OCCCC[C@H](C)O3)cc1`, the cytotoxicity call was “inactive”.

`OC1(c2ccc(Cl)c(C(F)(F)F)c2)CCN(CCCC(c2ccc(F)cc2)c2ccc(F)cc2)CC1` [listing 1 of 2 here]: the cytotoxicity call was “active”.

On to `C[C@@H]1CN([C@@H](C)CO)C(=O)Cc2cc(NS(C)(=O)=O)ccc2O[C@@H]1CN(C)C(=O)Nc1ccc2c(c1)OCO2`, for which the cytotoxicity call is “inactive”.

As for `CC1(C)CCC2(C(=O)O)CCC3(C)C(=CCC4C5(C)CCC(O)C(C)(C)C5CCC43C)C2C1` (stereo not drawn), the cytotoxicity call is “inactive”.

With `C[C@H]1CN([C@@H](C)CO)C(=O)Cc2cc(NC(=O)Nc3ccc(C(F)(F)F)cc3)ccc2O[C@H]1CN(C)Cc1ccc2c(c1)OCO2`, the cytotoxicity call was “active”.

For `COc1ccc(CN(C)C[C@@H]2Oc3ccc(NC(=O)Nc4ccc(C(F)(F)F)cc4)cc3C(=O)N([C@H](C)CO)C[C@H]2C)cc1`, the cytotoxicity call was “active”.

Take `CC(=O)OC1CC2C(C)(C)C=CCC2(C)C2CCC3(C)C(c4ccoc4)OC(=O)C4OC43C12C` (stereo not drawn): the cytotoxicity call is “inactive”.

For the compound `C=CC[C@@H](CC(=O)N[C@H](CO)Cc1ccccc1)C(=O)NC[C@@H](OC(=O)[C@@H](CC=C)Cc1ccc(F)cc1)c1ccccc1`, the cytotoxicity call is “inactive”.

Regarding `Cc1noc(C)c1NC(=O)Nc1ccc2c(c1)C(=O)N([C@@H](C)CO)C[C@@H](C)[C@@H](CN(C)C(=O)NC(C)C)O2`, the cytotoxicity call is “inactive”.

In the case of `CC(=CCO)CCC(C)CCCC(C)CCCC(C)C` (stereo not drawn), the cytotoxicity call was “active”.

Consider `CN1CCN(C(=O)C[C@@H]2C=C[C@H](NS(=O)(=O)c3cccc(F)c3)[C@H](CO)O2)CC1`, for which the cytotoxicity call is “inactive”.

In the case of `CCCC(=O)Nc1nc2[nH]c(C)cc(=O)n2n1`, the cytotoxicity call was “inactive”.

With `C[C@@H]1CCCCO[C@H](CN(C)CC2CCCCC2)[C@H](C)CN([C@H](C)CO)C(=O)c2cc(NC(=O)Nc3ccc(F)cc3)ccc2O1`, the cytotoxicity call is “active”.

Consider `OC1(c2ccc(Cl)c(C(F)(F)F)c2)CCN(CCCC(c2ccc(F)cc2)c2ccc(F)cc2)CC1` [listing 2 of 2 here], for which the cytotoxicity call was “active”.

Turning to `C[C@@H]1CN([C@@H](C)CO)C(=O)c2cccc(NC(=O)c3cnccn3)c2O[C@@H]1CN(C)S(=O)(=O)c1ccc(Cl)cc1`, the cytotoxicity call was “inactive”.

Consider `C[C@H](O)C#Cc1ccc2c(c1)O[C@@H](CN(C)C(=O)Nc1ccccc1)[C@@H](C)CN([C@H](C)CO)S2(=O)=O`, for which the cytotoxicity call was “inactive”.

For `Cn1cc(-c2ccno2)c(C(=O)O)n1`, the cytotoxicity call is “inactive”.

Take `C[C@H]1CN([C@@H](C)CO)C(=O)c2cccc(NS(=O)(=O)c3cccs3)c2O[C@@H]1CN(C)Cc1ccc(Oc2ccccc2)cc1`: the cytotoxicity call was “inactive”.

`COc1ccccc1S(=O)(=O)N[C@H]1CC[C@@H](CCNC(=O)C2CC2)O[C@@H]1CO`: the cytotoxicity call is “inactive”.

For `c1ccc2c(c1)-c1ccc3ccc4cccc5cc-2c1c3c45`, the cytotoxicity call was “inactive”.

Consider `C[C@@H]1CN([C@@H](C)CO)C(=O)Cc2cc(NS(C)(=O)=O)ccc2O[C@H]1CN(C)Cc1ccc(C(F)(F)F)cc1`, for which the cytotoxicity call was “inactive”.

Consider `CC(C)(C)S(=O)N1Cc2cc(C(=O)Nc3ccc(-c4ccccc4)cc3)nc(-c3cccc(-c4cccc(F)c4)c3)c2[C@@H]1CCO` (stereo partly drawn), for which the cytotoxicity call is “active”.

Take `COc1ccc(S(=O)(=O)Nc2ccc3c(c2)C(=O)N([C@H](C)CO)C[C@H](C)[C@H](CN(C)Cc2ccccc2)OCCCC[C@H](C)O3)cc1`: the cytotoxicity call was “inactive”.

For `COc1ccc(NC(=O)N(C)C[C@H]2OCCCC[C@H](C)Oc3ccc(NC(=O)Nc4ccc(F)cc4)cc3C(=O)N([C@H](C)CO)C[C@@H]2C)cc1`, the cytotoxicity call is “inactive”.

For the compound `CCOC(=O)c1cc2c(c(-c3cccc(-c4cccc(F)c4)c3)n1)[C@H](CCO)N(S(=O)C(C)(C)C)C2` (stereo partly drawn), the cytotoxicity call is “inactive”.

In the case of `C[C@H]1CN([C@@H](C)CO)C(=O)Cc2cc(NC(=O)Nc3ccc(C(F)(F)F)cc3)ccc2O[C@@H]1CN(C)Cc1ccncc1`, the cytotoxicity call was “inactive”.

As for `CCCCC(=O)c1ccc(O)cc1`, the cytotoxicity call is “inactive”.

As for `C[C@@H]1CN([C@H](C)CO)C(=O)Cc2cc(NC(=O)CCC(F)(F)F)ccc2O[C@H]1CN(C)Cc1ccc(Cl)c(Cl)c1`, the cytotoxicity call was “inactive”.

As for `C[C@@H]1CN([C@H](C)CO)C(=O)c2cc(NC(=O)Nc3ccc(F)cc3)ccc2O[C@H]1CN(C)Cc1ccc(Cl)c(Cl)c1`, the cytotoxicity call was “inactive”.

`COc1ccccc1C(=O)Nc1ccc2c(c1)C(=O)N(C)[C@H]1CC[C@@H](CC(=O)NCc3ccc(Cl)c(Cl)c3)O[C@@H]1CO2`: the cytotoxicity call was “active”.

`CO[C@H](CN(C)C(=O)C1CCOCC1)[C@H](C)CN(C(=O)Nc1ccc(C(F)(F)F)cc1)[C@@H](C)CO`: the cytotoxicity call was “inactive”.

`C[C@H](CO)N1C[C@H](C)[C@H](CN(C)C(=O)Nc2ccc(C(F)(F)F)cc2)Oc2c(NC(=O)NC3CCCCC3)cccc2C1=O`: the cytotoxicity call was “inactive”.

With `Cc1noc(C)c1NC(=O)Nc1ccc2c(c1)C(=O)N([C@@H](C)CO)C[C@H](C)[C@@H](CN(C)C(=O)Nc1ccc3c(c1)OCO3)OCCCC[C@H](C)O2`, the cytotoxicity call is “inactive”.

In the case of `C(=N\c1nnc2nc[nH]n12)/c1ccco1`, the cytotoxicity call was “inactive”.

As to `C=CCC[C@H](Cc1ccc(F)cc1)C(=O)OC[C@@H](Cc1c[nH]c2ccccc12)NC(=O)[C@@H](CC=C)CC(=O)N[C@@H](CO)Cc1ccccc1`, the cytotoxicity call is “inactive”.

As for `C[C@@H]1CN([C@@H](C)CO)C(=O)Cc2cc(NS(=O)(=O)c3ccc(F)cc3)ccc2O[C@H]1CN(C)Cc1ccc(Oc2ccccc2)cc1`, the cytotoxicity call is “inactive”.

Take `COCC#Cc1cnc2c(c1)C(=O)N([C@@H](C)CO)C[C@H](C)[C@@H](CN(C)C(=O)CN1CCOCC1)O2`: the cytotoxicity call was “inactive”.

For the compound `C[C@@H]1CN([C@H](C)CO)C(=O)c2cc(NS(=O)(=O)c3ccc(Cl)cc3)ccc2O[C@H]1CN(C)Cc1ccc(C(F)(F)F)cc1`, the cytotoxicity call is “inactive”.

Turning to `C[C@@H]1CN([C@H](C)CO)C(=O)Cc2cc(NC(=O)Nc3ccccc3)ccc2O[C@@H]1CN(C)Cc1ccc(Cl)c(Cl)c1`, the cytotoxicity call is “active”.

As to `CCNC(=O)C[C@@H]1C=C[C@H](NC(=O)C2CCOCC2)[C@H](CO)O1`, the cytotoxicity call was “inactive”.

In the case of `Cc1noc(C)c1NC(=O)Nc1ccc2c(c1)C(=O)N([C@@H](C)CO)C[C@@H](C)[C@@H](CN(C)CC1CCCCC1)OCCCC[C@H](C)O2`, the cytotoxicity call was “inactive”.

As for `C[C@@H]1CN([C@@H](C)CO)C(=O)c2cc(NS(=O)(=O)c3cn(C)cn3)ccc2O[C@H]1CN(C)C(=O)Nc1ccc2c(c1)OCO2`, the cytotoxicity call is “inactive”.

In the case of `COc1ccc(NC(=O)N(C)C[C@@H]2OCCCC[C@@H](C)Oc3ccc(NS(=O)(=O)c4ccccc4)cc3C(=O)N([C@@H](C)CO)C[C@H]2C)cc1`, the cytotoxicity call was “inactive”.

On to `C[C@@H]1CN([C@@H](C)CO)C(=O)c2cc(NC(=O)Cc3cn(C)c4ccccc34)ccc2O[C@H]1CN(C)Cc1ccc(C(=O)Nc2ccccc2N)cc1`, for which the cytotoxicity call is “inactive”.

With `COc1cccc(NC(=O)N2C[C@@H](O)COC[C@@H]3O[C@@H](CC(=O)NCc4ccccc4F)CC[C@H]32)c1`, the cytotoxicity call is “inactive”.

`CC[C@@H](C)c1ccc(NC(=O)c2cc3ccccc3o2)cc1`: the cytotoxicity call was “inactive”.

On to `C[C@@H]1CCCCO[C@@H](CN(C)Cc2ccc3c(c2)OCO3)[C@@H](C)CN([C@H](C)CO)C(=O)c2cc(NC(=O)Nc3ccc(C(F)(F)F)cc3)ccc2O1`, for which the cytotoxicity call was “inactive”.

Turning to `O=C(C[C@@H]1CC[C@@H]2[C@H](COC[C@@H](O)CN2C(=O)c2cnccn2)O1)N1CCN(c2ccccc2)CC1`, the cytotoxicity call is “inactive”.

As to `O=C(c1cc2n(n1)CCCO2)N1CC(O)C1`, the cytotoxicity call is “inactive”.

Consider `COc1ccc([Si](C)(C)[C@@H]2[C@@H](CCn3cc(CCO)nn3)O[C@]3(C(=O)N(Cc4ccc(N5C(=O)c6cccc7cccc5c67)cc4)c4ccccc43)[C@H]2C)cc1`, for which the cytotoxicity call was “active”.

On to `NC(=O)c1cn([C@@H]2O[C@H](CO)[C@@H](O)[C@H]2O)c2ncnc(N)c2c1=O`, for which the cytotoxicity call was “active”.

Take `CO[C@H](CN(C)S(=O)(=O)c1cccc(Cl)c1)[C@@H](C)CN([C@H](C)CO)S(=O)(=O)c1ccc(Cl)cc1`: the cytotoxicity call was “inactive”.

As for `COc1ccc2c3c([nH]c2c1)[C@@H](CO)N(C[C@]13CCN(CC1)S(=O)(=O)c1cn(cn1)C)C(=O)Nc1ccc(cc1)F`, the cytotoxicity call is “inactive”.

For the compound `CC(C)[Si]1(C(C)C)OCc2cc(-c3ccc(-c4ccc(Cl)c(Cl)c4)o3)nc(-c3ccccc3)c21`, the cytotoxicity call was “inactive”.

Consider `Cc1nnc(SCC2=C(C(=O)O)N3C(=O)[C@@H](NC(=O)Cn4cnnn4)[C@H]3SC2)s1`, for which the cytotoxicity call is “inactive”.

With `CN1C[C@H](O)COC[C@@H]2O[C@@H](CC(=O)N3CCN(c4ccccc4)CC3)CC[C@H]21`, the cytotoxicity call is “inactive”.

Turning to `C[C@H](CO)N1C[C@H](C)[C@H](CN(C)Cc2ccc(Cl)c(Cl)c2)Oc2ccc(NC(=O)Nc3ccccc3)cc2CC1=O`, the cytotoxicity call was “active”.

As to `C[C@@H]1CN([C@H](C)CO)C(=O)c2cc(NS(=O)(=O)c3cccs3)ccc2O[C@@H]1CN(C)S(=O)(=O)c1cccs1`, the cytotoxicity call is “inactive”.
